MITF primary – MITF inhibitors, primary screen, biochemical, AlphaScreen, human. hit rate 0.91% among 650,000. Microphthalmia-associated transcription factor (Homo sapiens), O75030. AlphaScreen MITF homodimerization, bead proximity signal. inhibition, % at 2.6 µM; in the data active = inhibition above about 50%
FBW7 activator – FBW7 E3 ligase activators, primary screen, biochemical, AlphaScreen, human; AID 1259310, 2017; normalized activity (activation), % at 26.1 µM; AlphaScreen FBW7–phospho-cyclin E peptide binding, activator screen; hit rate 0.13% among 650,000; in the data active = normalized activity above about 1.9%;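 also: purified mutant Fbw7 with reduced substrate affinity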
TEAD-YAP block – TEAD-YAP interaction inhibition, primary screen, TEAD-YAP interaction inhibitor project, luminescence, HEK-TIYL cells | TEAD-Gal4/YAP UAS-luciferase luminescence | inhibition, % at 9.12 µM | hit rate 1.4% among 640,000 | AID 1259422, 2018; in the data active = inhibition above about 32%
GPR151 ag – activators of human GPR151, primary screen, cell-based, PathHunter beta-arrestin, luminescence; G-protein coupled receptor 151 (Homo sapiens), Q8TDV0; PathHunter beta-arrestin GPR151 cells; activation, % at 11.2 µM; hit rate 1% among 650,000; AID 1508602, 2020; in the data active = activation above about 4.9%
Target sequence (Q8TDV0 whole entry, looked up): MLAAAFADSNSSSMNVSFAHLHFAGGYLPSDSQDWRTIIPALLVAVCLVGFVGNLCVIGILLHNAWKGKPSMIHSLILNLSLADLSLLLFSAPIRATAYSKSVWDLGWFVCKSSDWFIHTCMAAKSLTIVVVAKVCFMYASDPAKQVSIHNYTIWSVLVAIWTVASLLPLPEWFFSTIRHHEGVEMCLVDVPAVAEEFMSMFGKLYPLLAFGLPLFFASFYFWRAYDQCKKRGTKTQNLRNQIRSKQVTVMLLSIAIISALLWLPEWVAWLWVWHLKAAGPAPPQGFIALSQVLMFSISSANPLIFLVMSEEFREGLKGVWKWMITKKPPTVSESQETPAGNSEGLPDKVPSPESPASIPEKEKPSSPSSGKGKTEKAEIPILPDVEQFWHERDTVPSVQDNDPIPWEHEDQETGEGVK
Large screens that a line does not name were inactive. Only some compounds are listed: those with a hit (about 3.4% of all), similar ones and a draw of the others.

COc1cccc(CN2CCC(N3CCCCCC3)CC2)c1OC	none
COc1cccc(CN(CCCN(C)C)C(=O)Nc2ccc(-c3cn[nH]c3)cc2OC)c1	none
CC(C)C[C@H]1NC(=O)[C@@H]2C[C@H](NC(=O)c3cnn(-c4ccccc4)c3C(F)(F)F)CN2C1=O	none
COc1ccc(S(=O)(=O)CCC(=O)NCc2cccs2)cc1	none
Cc1ncn(-c2ccc(Nc3nccc(Nc4cccc(N)c4)n3)cc2)n1	TEAD-YAP block 35
NS(=O)(=O)c1ccc(Nc2nccc(-c3cccc(OCCN4CCCCC4)c3)n2)cc1	TEAD-YAP block 67.8
O=C1C(=O)N(CN2N=C(c3ccc(Br)cc3)CC2c2ccc(F)cc2)c2ccc(Br)cc21 (stereo not given)	none
CC(C)(C)CN1CCNC(=O)C1CC(=O)N1CCC(CCN2CCCC2)CC1 (stereo not given)	none
O=C1CCCN1CCn1cnc2c(NCCN3CCOCC3)nc(N3CCC(N4CCOCC4)CC3)nc21	none
CN(C)c1ccc(/C=N/NC(=O)c2cccc(O)c2)cc1	TEAD-YAP block 60
COc1cccc2sc(N3CCOCC3)nc12	FBW7 activator 2.0
Cc1n[nH]c(=O)nc1N/N=C/c1ccccc1O	MITF primary 94.0
COc1cccc(C2CC(=O)Nc3cc(C)c(C)cc32)c1OC (stereo not given)	none
O=C1OC(c2ccc(Cl)cc2)=C/C1=C\c1ccco1	MITF primary 52.9
COc1cc(-c2nc3sc4c(c3c(=O)[nH]2)CCCC4)ccc1OCc1ccc(F)cc1	none
CN(C)C(=O)CSc1nnc(-c2ccc(C#N)cc2)o1	none
COc1ccc(CC(=O)NNC(=O)c2ccc(COc3cccc4cccnc34)cc2)cc1	none
O=C(COC(=O)c1ccccc1Cl)Nc1ccccc1N1CCOCC1	none
Oc1c(C(c2ccccn2)N2CCCCC2)ccc2cccnc12 (stereo not given)	MITF primary 99, TEAD-YAP block 39
Cc1ccc(Nc2c([N+](=O)[O-])c(=O)oc3ccccc23)cc1	none
CCOC(=O)c1ccc(NC(=O)c2cccc(Oc3ccccc3)c2)cc1	TEAD-YAP block 47.9
COc1ccc2oc(=O)c(C(=O)N3CCN(Cc4ccccc4)CC3)cc2c1	none
COc1ccc(CN2CCN(C(=O)c3ccco3)CC2)c(OC)c1OC	none
CCN(CC)c1cc(-c2ccccn2)nc(-c2ccccc2)n1	none
COc1ccc(C(=O)/C=C/Nc2cc(C)ccn2)cc1	TEAD-YAP block 36
CCOC(=O)c1cnc2c(OC)cccc2c1Nc1ccc(OC)c(OC)c1	TEAD-YAP block 45
N#C/C(=C/c1ccc(-c2ccc([N+](=O)[O-])cc2)o1)C(N)=O	FBW7 activator 2.4
CN(CC1COc2ccccc2O1)c1nnnn1-c1ccccc1 (stereo not given)	none
c1ccc(COc2ccc(OCCCCN3CCNCC3)cc2)cc1	MITF primary 55.8
COc1ccc2ccccc2c1/C=C1\SC(=S)NC1=O	none
Cc1[nH]c2ccc(F)cc2c1CCNC(=O)c1cccc([N+](=O)[O-])c1	none
CNc1nc(-c2ccc3c(c2)CCN3C(=O)C2CC2)cs1	TEAD-YAP block 62.6
COc1cc(C(=O)/C=C/Nc2cccc(O)c2)cc(OC)c1OC	TEAD-YAP block 38
COc1ccc2c(c1)C(=NN=C(N)N)c1cc(OC)ccc1-2	TEAD-YAP block 59
COc1ccc(C2=NN(C(=O)c3cc(OC)c(OC)c(OC)c3)C(c3ccccc3OC)C2)cc1OC (stereo not given)	TEAD-YAP block 35
COc1cc(C(=O)OCC(C)=O)ccc1OCc1c(C)noc1C	TEAD-YAP block 48
Cc1cccc2c1CC(C)(C)NC2=S	none
CN(C)c1ccc(NC2CC(=O)N(c3cccc(Cl)c3)C2=O)cc1 (stereo not given)	none
COc1nc(NCCO)nc(-c2ccccc2)n1	none
CCCc1cc(=O)[nH]c(-n2nc(C)cc2NC(=O)c2cccc(Cl)c2)n1	FBW7 activator 2.4
COc1ccccc1N1CCN(c2c(-c3ccccc3)c(=O)c2=O)CC1	TEAD-YAP block 67.1
Cc1cc(Br)cc(/C=N\NC(=O)c2ccc(N)cc2)c1O	TEAD-YAP block 66
COc1ccc(-c2c[n+](CC(=O)c3ccc(Cl)cc3)c3n2CCCCC3)cc1	none
CCOC(=O)C1CCCn2c1nc1c(c2=O)CCCC1 (stereo not given)	none
C=CCNC(=S)NNC(=O)c1ccccc1O	TEAD-YAP block 89
COc1cccc2cc(-c3nc4ccccc4[nH]3)c(=Nc3ccc(C#N)cc3)oc12	none
COC(=O)c1nnn(CC(=O)Nc2ccc(C)c(C)c2)c1C(=O)OC	none
CCc1ccccc1-n1c(SCc2cc(=O)n3ccccc3n2)nc2n[nH]c(C)c2c1=N	none
O=C1NC(=O)N(c2ccccc2F)C(=O)/C1=C/c1ccc(I)o1	MITF primary 51.7
CCC(C)(C)n1nnnc1C(c1cccs1)N1CCN2CCCC2C1 (stereo not given)	none
Cc1sc2ncnc(Sc3nnc4ccccn34)c2c1C	none
COc1ccc(OCCn2cc(/C=C(\C#N)C(=O)NC3CC3)c3ccccc32)cc1	none
Cc1ccccc1-n1nc2c(c1NC(=O)c1cc([N+](=O)[O-])ccc1Cl)CS(=O)(=O)C2	TEAD-YAP block 67
CCNC(=O)c1ccc2[nH]c(C)c(C)c2c1	none
COc1ccc(O)c(/C=N/NC(=O)c2cccc(Br)c2)c1	TEAD-YAP block 58
CCc1ccc(-c2nc(CS(=O)CC(=O)NCc3ccc(C)cc3)c(C)o2)cc1 (stereo not given)	none
N#C/C(=C\c1ccco1)C(=O)Nc1ccccc1F	FBW7 activator 2.1
Cc1nc(-c2ccc(NC(=O)c3ccc([N+](=O)[O-])cc3)cc2)cs1	none
COc1ccc(C2=NN(C(=O)c3cc(OC)c(OC)c(OC)c3)C(c3cccc([N+](=O)[O-])c3)C2)cc1OC (stereo not given)	TEAD-YAP block 37
COc1ccc(CCNc2ncnc3ccccc23)cc1OC	TEAD-YAP block 63
O=Cc1ccc(OCc2ccc3c(c2)OCO3)c(Cl)c1	TEAD-YAP block 72
Cc1ccnc(NC(=O)COc2ccc(Br)cc2Cl)c1	TEAD-YAP block 93
O=C1NC(=O)N(Cc2ccco2)C(=O)/C1=C/c1ccc(N2CCOCC2)cc1	MITF primary 73
COc1ccccc1NC(=O)c1oc2ccc3c(c2c1C)C(=O)CC(C)(C)O3	TEAD-YAP block 33
